# Assay outcomes: PubChem, Fisher Drug Discovery Resource Center
# mcGAS inh: mouse cGAS inhibition by luminescence. AID 1259399. Q8C6L5. recombinant cGAS, Kinase-Glo ATP depletion luminescence. inhibition, % at 12.5 µM. actives 0.15% (n = 160,000);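 note: 0% = negative control wells and 100% = reference inhibitor with no enzyme activity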
# Target sequence (Q8C6L5 whole entry, looked up): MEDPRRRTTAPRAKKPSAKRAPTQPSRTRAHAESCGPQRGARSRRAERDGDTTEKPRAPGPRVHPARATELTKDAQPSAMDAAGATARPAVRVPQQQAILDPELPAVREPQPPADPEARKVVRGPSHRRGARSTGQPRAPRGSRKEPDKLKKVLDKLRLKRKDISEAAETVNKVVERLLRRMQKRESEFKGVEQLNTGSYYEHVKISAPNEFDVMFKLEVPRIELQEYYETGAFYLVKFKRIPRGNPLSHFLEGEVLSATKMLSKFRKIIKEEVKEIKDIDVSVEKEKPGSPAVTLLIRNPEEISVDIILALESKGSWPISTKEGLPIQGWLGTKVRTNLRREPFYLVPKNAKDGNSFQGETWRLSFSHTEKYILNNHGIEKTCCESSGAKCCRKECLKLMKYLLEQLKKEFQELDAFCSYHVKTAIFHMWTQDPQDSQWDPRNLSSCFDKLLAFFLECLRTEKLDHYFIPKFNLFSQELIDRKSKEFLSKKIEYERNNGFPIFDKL
# NPYLR7 ag: mosquito NPYLR7 agonism | activation, % at 10 µM | HEK293T NPYLR7/Galpha15, GCaMP6s calcium fluorescence | actives 0.15% (n = 270,000); in the data active = activation above about 40%;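 note: 0% = vehicle and 100% = reference agonist at the receptor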
# hcGAS lum: blocks human cGAS activity; Q8N884; recombinant h-cGAS, ATP depletion, Kinase-Glo luminescence; inhibition, % at 12.5 µM; actives 0.081% (n = 290,000);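 note: 0% = vehicle reaction and 100% = reaction without DNA for no activity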
# An asterisk follows results filed as active; x = not tested or not shown. An excerpt weighted towards active compounds, which were near 0.28% of everything screened. Cut-off read from the data, not from the text of the source, unless noted: active = inhibition above about 40%; inactive = the rest.
SMILES,mcGAS inh,NPYLR7 ag,hcGAS lum
CCOc1ccc(CC(=O)Oc2coc(CSc3nc(C)cc(C)n3)cc2=O)cc1,63*,-16,0
Nc1ccc(/C=C/c2nc3ccccc3o2)cc1,-2,2,-1
O=c1c2ccccc2nc(SCCCn2c(=O)[nH]c3ccccc32)n1CC1CCCO1 (stereo unspecified),-5,1,4
O=C1N=c2ccc(F)cc2=C1c1sc(=S)[nH]c1O,100*,-1,15
O=C(OC[C@H]1O[C@H](OC(=O)c2cc(O)c(O)c(OC(=O)c3cc(O)c(O)c(O)c3)c2)[C@H](OC(=O)c2cc(O)c(O)c(OC(=O)c3cc(O)c(O)c(O)c3)c2)[C@@H](OC(=O)c2cc(O)c(O)c(OC(=O)c3cc(O)c(O)c(O)c3)c2)[C@@H]1OC(=O)c1cc(O)c(O)c(OC(=O)c2cc(O)c(O)c(O)c2)c1)c1cc(O)c(O)c(OC(=O)c2cc(O)c(O)c(O)c2)c1,x,-13,51*
Cc1ccccc1CN1C(=O)C2(SC(C)(C)CN2C(=O)c2ccc(Cl)cc2)c2ccccc21 (stereo unspecified),-5,-2,-5
CCCC[n+]1c(C)cc(C=C2Sc3ccccc3N2C)cc1C,x,198*,-1
COCCNc1nccc2[nH]c(-c3ccccc3)nc12,0,-7,1
O=S(=O)(Nc1nc2n(n1)C(c1ccccc1)CC(c1ccccc1)=N2)c1ccccc1 (stereo unspecified),-3,25,-9
O=C(NCCCO)c1c(O)c2ccccc2[nH]c1=O,x,-2,-2
COc1ccc(-c2cc(C(F)(F)F)n3ncc(C(=O)Nc4sc5c(c4C(=O)OC(C)C)CCCC5)c3n2)cc1,-4,5,-3
COc1cccc(N2C(=O)NC(=O)/C(=C/c3cn(C(C)=O)c4ccccc34)C2=O)c1,3,-2,3
CCCC1CCC(C(=O)Nc2nnc(SCC)s2)CC1 (stereo unspecified),-6,55*,-3
O=[N+]([O-])c1ccc2nc(-c3nc4ccc([N+](=O)[O-])cc4[nH]3)[nH]c2c1,x,4,-7
CN1C(=C2C(=O)CC(C)(C)CC2=O)Sc2ccccc21,x,1,4
CN(C)CCN1CC(COC(C)(C)C)Oc2ncccc2C1=O (stereo unspecified),-10,19,-6
O=C(OCc1cc2c(cc1Br)OCO2)c1cnccn1,-2,-1,69*
O=C1/C(=C/c2ccco2)Oc2c1ccc(O)c2CN1CCN(CCO)CC1,-9,56,-1
CCCN(Cc1cc(C)ccc1C)CC(O)Cc1ccccc1 (stereo unspecified),62*,3,-5
N#Cc1nnc2ccccc2c1N1CCC(OCCN2CCCCC2)C1 (stereo unspecified),-11,-11,-6
CCOC(=O)/C(C#N)=C1/Sc2ccccc2N1C,x,-2,2
CNc1cc(-c2ccc(CN3CCCCC3)cn2)c2cc[nH]c2n1,-6,21,60*
O[C@@H]1CN(Cc2ccc3c(c2)OCO3)CC[C@H]1c1ccc2c(c1)OCO2,x,2,-3
COc1cc(C(=O)C=Cc2cc(OC)c(O)c([N+](=O)[O-])c2)ccc1O,x,-8,-7
Cc1cccc(Oc2cc(C(F)(F)F)nc(SCc3cccc(C#N)c3)n2)c1,-2,1,-1
SMILES,mcGAS inh,NPYLR7 ag,hcGAS lum
Cc1ccn(-c2ccc(Nc3ccc(NC(=O)CCc4ccccc4)cc3)nn2)n1,-8,-3,-5
CC(=O)C1=C(C)N(CC2CCCO2)C(=O)C1(NC(=O)CC(C)C)C(F)(F)F (stereo unspecified),-3,x,-4
Cc1cc(Cl)c2oc(C(=O)N3CCNC(=O)C3c3cccc(F)c3)c(C)c2c1 (stereo unspecified),x,5,-11
Cc1ccc(Cl)cc1NC(=O)COC(=O)c1ccccc1C(F)(F)F,x,10,-4
Cc1ccc(CNC(=O)CSc2nccn3nc(-c4ccccc4)cc23)cc1,-7,-3,-3
C=c1c(C#N)c2[nH]c(N)c(C#N)c(C)c-2/c1=C\c1ccc(C(=O)OC)cc1,-1,7,-4
Cn1ncc(Oc2ccc(F)cc2)c(Nc2ccc(C(=O)N3CCCCC3)cc2)c1=O,-4,6,-3
Cc1oc(-c2ccccc2NS(=O)(=O)c2cccc(F)c2)nc1CNC(=O)CC(C)C,x,5,-5
Cc1cc(NC(=O)CCl)ccc1N1CCCC1,1,5,0
FC(F)(F)c1nc2c(Cl)cc(Cl)cc2[nH]1,x,3,56*
Cc1nccn1CC(C)CNC(=O)N1CCC(C(C)C)CC1 (stereo unspecified),68*,6,-12
CC(=O)C1=NN(c2ccccc2)C2C(=O)N(c3ccc(Br)cc3)C(=O)C12 (stereo unspecified),-3,5,0
O=C(O)c1ccc(Cl)s1,x,3,-1
CCN(CC)CCCC(C)NC(=O)c1cc(-c2ccc(OC)cc2)nc2cc(-c3ccccc3)nn12 (stereo unspecified),90*,12,91*
O=C(O)Cc1cc(I)c(Oc2cc(I)c(O)c(I)c2)c(I)c1,94*,x,68*
CN(CC(F)(F)F)C(=O)CNc1cnn(C)c(=O)c1Cl,0,-6,1
CSc1nc2ccc(N=Cc3c[nH]c4ccccc34)cc2s1,-4,1,-2
CCN=c1cc2oc3cc(NCC)c(C)cc3c(-c3ccccc3C(=O)OCC)c-2cc1C,-20,159*,-29
Nc1ccccc1-c1nc(-c2ccccc2)nc2ccccc12,-7,-7,-2
O=C1C(=NNC(=S)NCC2CCCO2)c2cccc3cccc1c23 (stereo unspecified),x,-2,-9
O=C(O)CN(CC(=O)O)Cc1cc2c(-c3ccccc3C(=O)O)c3cc(CN(CC(=O)O)CC(=O)O)c(=O)cc-3oc2cc1O,-1,x,-3
O=C(C=Cc1ccccc1OC(F)F)c1ccc(F)cc1,43*,-2,-5
O=C(CCl)N1CCCc2cc([N+](=O)[O-])ccc21,96*,2,1
CC1(Cc2ccc(F)c(Cl)c2)C(=O)Nc2ccc(-c3cccc(C(F)(F)F)c3)cc21 (stereo unspecified),-5,-2,0
CCN(CC(=O)N(Cc1cccn1Cc1ccccc1Cl)CC(C)C)C(=O)c1ccc(F)cc1,-6,-1,-4
SMILES,mcGAS inh,NPYLR7 ag,hcGAS lum
O=C1NN=C(c2ccccc2)C/C1=N/Nc1ncnc2ccccc12,-9,7,-2
CSc1nc2c(c(=O)[nH]1)C(c1ccc3c(c1)OCO3)C1C(=O)CCCC1=N2 (stereo unspecified),x,0,-7
Cc1cnc(C(=O)NCCN2C(=O)SC(=Cc3cccs3)C2=O)cn1,x,1,-11
NCc1nnc(-c2ccccc2)s1,-15,-1,-5
O=C(OCC1(O)C(Cl)C=CC(OC(=O)c2ccccc2)C1O)c1ccccc1 (stereo unspecified),48*,-14,-2
Cc1ccc(C(=O)N(Cc2cccc(OS(=O)(=O)c3ccc(F)cc3)c2)Cc2ccco2)cc1[N+](=O)[O-],-1,-12,0
CC(N)C(=O)Nc1nnc(-c2ccccc2)s1 (stereo unspecified),-5,-7,-6
CCOC(=O)C(C#N)=CNc1cnccn1,-4,11,-1
COC(=O)c1cc(-c2ccccc2)sc1NC(=O)CCCl,-4,-4,-4
COc1ccc2c(C)nc(N=C(N)N)nc2c1,x,59*,5
CC(C)c1ccc(S(=O)(=O)N=C2C=C(Cl)C(=O)c3ccccc32)cc1,x,5,9
O=C(CCl)Nc1nc(-c2ccccc2Cl)cs1,60*,3,-3
COc1cc(C=NNC(=O)c2ccccc2O)cc(Br)c1O,x,0,0
COC(=O)Cc1ccc(C(=O)CCl)s1,56*,13,-4
CC(C)(C#N)CCCN1CCc2cc(S(N)(=O)=O)ccc21,x,-24,-6
CCN1C(=Cc2cc(C)[n+](CC3CCCO3)c(C)c2)Sc2ccccc21 (stereo unspecified),-4,123*,-1
CCN(CCN(C)C)CC1=CCC2CC1C2(C)C (stereo unspecified),x,-10,-7
